The whole screen tested about 310,000 compounds, of which about 14,000 (4.5%) showed an effect of 50% or more. The effect is printed as a negative number. What follows is part of a selection rich in strong results, with near analogues and random picks from the rest.
What follows are compounds tested against human ether-à-go-go-related gene (hERG) potassium channel (human, UniProt Q12809) (assay: primary screen, population patch clamp on CHO cells stably expressing hERG; higher = less effect of the substance).
Sequence of human ether-à-go-go-related gene (hERG) potassium channel (Q12809 whole entry, looked up): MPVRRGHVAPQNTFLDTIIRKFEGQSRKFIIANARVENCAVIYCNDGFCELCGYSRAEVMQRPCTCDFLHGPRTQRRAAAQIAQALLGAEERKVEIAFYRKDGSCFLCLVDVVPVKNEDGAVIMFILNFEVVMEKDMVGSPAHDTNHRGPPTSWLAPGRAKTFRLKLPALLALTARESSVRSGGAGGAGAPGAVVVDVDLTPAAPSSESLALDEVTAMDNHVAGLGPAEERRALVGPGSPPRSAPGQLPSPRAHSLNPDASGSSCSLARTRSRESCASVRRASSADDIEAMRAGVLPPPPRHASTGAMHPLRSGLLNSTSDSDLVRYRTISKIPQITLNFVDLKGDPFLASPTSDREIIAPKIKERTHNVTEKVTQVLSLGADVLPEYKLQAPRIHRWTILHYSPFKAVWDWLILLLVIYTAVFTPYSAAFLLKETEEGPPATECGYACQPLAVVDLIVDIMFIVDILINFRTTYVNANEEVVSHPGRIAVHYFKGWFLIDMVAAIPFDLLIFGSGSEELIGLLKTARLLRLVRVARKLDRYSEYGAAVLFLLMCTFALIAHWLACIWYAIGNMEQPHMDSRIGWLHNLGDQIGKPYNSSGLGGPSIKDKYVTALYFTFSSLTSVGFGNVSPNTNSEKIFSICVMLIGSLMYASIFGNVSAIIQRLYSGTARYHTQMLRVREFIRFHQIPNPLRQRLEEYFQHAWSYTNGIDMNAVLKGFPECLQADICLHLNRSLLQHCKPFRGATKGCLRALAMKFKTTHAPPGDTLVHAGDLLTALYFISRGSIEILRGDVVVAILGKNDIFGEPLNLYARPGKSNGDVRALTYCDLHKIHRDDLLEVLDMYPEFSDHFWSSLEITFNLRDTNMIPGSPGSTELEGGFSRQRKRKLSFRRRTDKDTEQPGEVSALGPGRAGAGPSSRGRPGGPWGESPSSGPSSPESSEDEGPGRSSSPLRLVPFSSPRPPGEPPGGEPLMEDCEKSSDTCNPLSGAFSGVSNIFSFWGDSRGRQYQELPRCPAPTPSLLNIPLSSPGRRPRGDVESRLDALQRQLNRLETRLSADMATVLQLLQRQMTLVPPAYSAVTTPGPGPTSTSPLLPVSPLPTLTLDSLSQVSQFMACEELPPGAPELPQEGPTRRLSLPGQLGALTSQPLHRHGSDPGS
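Note: peak tail current of the secondary pulse compared with the same well before compound.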

Row | Structure (SMILES) | hERG current change (%, negative = inhibition) at 10uM
1 | CC(=O)Nc1ccc(NC(=O)C(C)Oc2ccccc2C(=O)NCc2ccccc2)cc1 (stereo not drawn) | -46.9%
2 | O=C(Cn1nnc(-c2ccccc2)n1)NNC(=O)c1cccc([N+](=O)[O-])c1 | 26.3%
3 | CCc1cccc(NC(=O)c2cccc(S(=O)(=O)N3CCN(C)CC3)c2)c1 | -53.9%
4 | C#Cc1ccc([C@@H]2C=C(C(=O)Nc3ccccc3)O[C@H](OCC)[C@H]2CCCO)cc1 | -22.2%
5 | CCOc1ccccc1N1CCN(C(=O)CCCN2C(=O)c3cccc4cccc(c34)C2=O)CC1 | -8.72%
6 | O=C(CCC1CCN(C(=O)Cc2c(F)cccc2F)CC1)NC1CC1 | 11.9%
7 | CC1(/[N+]([O-])=C\c2ccccc2F)CCCCC1=O (stereo not drawn) | 8.53%
8 | N#Cc1c(Nc2cccc(F)c2)sc2c(O)cc(=O)[nH]c12 | 27.3%
9 | Cc1nc2sccn2c(=O)c1CCN1CCC(=C(c2ccccc2)c2ccc(F)cc2)CC1 | -78%
10 | COc1cc(C(=O)Nc2ccc(S(=O)(=O)Nc3nccc(C)n3)cc2)cc(OC)c1OC | 12.9%
11 | COCC1CCN(Cc2cn[nH]c2-c2cc(OC)c(OC)c(OC)c2)CC1 | -38.1%
12 | COc1ccc(-c2cc(=Nc3ccc(C)cc3)c3ccccc3o2)cc1 | 5.87%
13 | COc1ccc2c(c1)c(=O)c(C(=O)c1ccc(Cl)cc1)cn2CC(=O)Nc1ccc(F)cc1 | 12.4%
14 | CCOc1ccc(C(=O)NC2CCCCCCC2)cc1 | 4.13%
15 | CCOCCCn1c(=NC(C)=O)c(C(=O)OCC)cc2c(=O)n3ccccc3nc21 | -22.9%
16 | COc1ccc(C(CNC(=O)c2cc3c(s2)CCC(C)C3)N2CCOCC2)cc1 (stereo not drawn) | -54%
17 | CCOC(=O)c1c(C)oc2ccc(OS(C)(=O)=O)cc12 | 1.04%
18 | O=C1COc2ccc(S(=O)(=O)CCC(=O)N3CCN(c4ccccc4)CC3)cc2N1 | -13.1%
19 | Cn1cnnc1Sc1ccc(C(=O)NCCC(c2ccccc2)c2ccccc2)cc1[N+](=O)[O-] | -74.3%

Row | Structure (SMILES) | hERG current change (%, negative = inhibition) at 10uM
20 | CCOc1ccc(NC(=S)Nc2ccc(OCc3ccccc3)cc2)cc1 | 4.64%
21 | CC(C)Cc1ccc(C(=O)Nc2ccc(Cc3ccncc3)cc2)o1 | -57.6%
22 | C=CCn1c(SCC(=O)Nc2c(C)n(C)n(-c3ccccc3)c2=O)nc2sc(C)c(-c3ccccc3)c2c1=O | -54%
23 | COc1ccc(-c2ccc(Nc3ccc(C(=O)N4CCOCC4)cc3)nn2)cc1OC | -5.3%
24 | O=C(CN1CCN(S(=O)(=O)N2CCCCCC2)CC1)Nc1cc(Cl)ccc1Cl | 7.48%
25 | COc1ccc(S(=O)(=O)N2CCC(Cc3ccccc3)CC2)cc1NC(C)=O | 20.5%
26 | CCOc1ccc(N2C(=O)C3CCCN3C2=O)cc1 (stereo not drawn) | 10.1%
27 | CC(=O)NCCc1nc2cc(NC(=O)c3ccc(F)cc3)ccc2n1C | 9.6%
28 | COc1ccc(-c2nnn(Cc3nc(N)nc(N4CCOCC4)n3)n2)cc1OC | -0.202%
29 | N#Cc1ccc(-c2ccc(OCC(O)CN3CCCCC3)cc2)cc1 (stereo not drawn) | -80.7%
30 | NC(=O)c1nc(-c2ccco2)nc2c1[nH]c(=O)n2-c1ccc(Cl)c(Cl)c1 | -9.13%
31 | c1ccc(CNc2ncnc3sc4c(c23)CCCC4)nc1 | -27.4%
32 | O=C(CSCc1ccccc1)Nc1ccccc1 | 8.79%
33 | CN1CCN(/C=C2\SC(=S)NC2=O)CC1 | 11.6%
34 | COc1ccc2nc(N3C(=O)CC(Cc4cc(C)cc(C)c4)C3=O)sc2c1 (stereo not drawn) | 9.23%
35 | Cc1ccc2c(c1)sc(C)[n+]2CCCS(=O)(=O)[O-] | 29.7%
36 | Cc1ccc(NC(=O)CN2CCN(CCN=CC3=C(O)CC(c4ccc(C)cc4)CC3=O)CC2)cc1 (stereo not drawn) | -45.3%
37 | O=C(c1cc2ccccc2o1)N1CCCC1 | 10.8%
38 | COc1cc2c(cc1OC)CN(CC(=O)Nc1ccccc1C(=O)NC1CC1)CC2 | -24.5%

Row | Structure (SMILES) | hERG current change (%, negative = inhibition) at 10uM
39 | O=C(Nc1cc([N+](=O)[O-])ccc1N1CCOCC1)c1cccs1 | 1.15%
40 | O=C(Nc1cccc(S(=O)(=O)N2CCCCC2)c1)C1CCN(C(=O)c2ccc(Cl)cc2)CC1 | -31.7%
41 | S=c1[nH]nc(-c2cccc(Br)c2)o1 | 19.6%
42 | COc1ccc(NC(=O)CCN2C(=O)c3ccncc3C2=O)cc1OC | -7.46%
43 | CCOC(=O)CNC(=S)N(Cc1ccccc1F)C1CCCCC1 | -73%
44 | Cc1cccc(C)c1NC(=S)N(CCCN1CCCCC1)Cc1ccco1 | -25.7%
45 | COc1ccc(Cl)c2sc(N(CCN(C)C)C(=O)c3ccc4c(c3)OCCO4)nc12.Cl | -29.2%
46 | CCC(=O)Nc1cc(-c2cc3ccccc3oc2=O)ccc1OC | -29.6%
47 | CCOC(=O)N1CCN(C(=O)CN(C2CCCCC2)S(=O)(=O)c2ccc(F)cc2)CC1 | -25.3%
48 | O=C(O)[C@@H](O)c1ccccc1 | 6.63%
49 | O=c1c2ccccc2nc2n1CCN2Cc1ccc(Cl)cc1 | -51.9%
50 | CCOC(=O)CCCNc1ccc([N+](=O)[O-])cc1[N+](=O)[O-] | -13.3%
51 | CC(O)c1nc2ccccc2n1Cc1ccc([N+](=O)[O-])cc1 (stereo not drawn) | -73.4%
52 | O=C(c1cc(Br)ccc1OC(F)F)N1CCN2CCCC2C1 (stereo not drawn) | -4.15%
53 | COc1ccc(NC(=O)Cn2c(=O)c(C)nc3ccccc32)cc1Cl | -2.07%
54 | CCN1CCN(c2ccc([N+](=O)[O-])cc2S(=O)(=O)N2CCOCC2)CC1 | -43.9%
55 | OC(CNCCc1ccc(Cl)cc1)COc1cc(Cl)ccc1Cl (stereo not drawn) | -56.6%
56 | COc1cc(OC)cc(C(=O)O/N=C(\N)c2ccccn2)c1 | 7.21%
57 | Cc1ccc(S(=O)(=O)NCC(C)n2nc(C)nc2C)cc1 (stereo not drawn) | -0.542%

Source: paper PMC4336329 (PLoS ONE, 2015)
